Many of the other results were omitted from the sample, so hits are more common in it than they were.
HT1080 IDH1KD tx: toxicity to HT-1080 IDH1 knockdown cells (counter line); HT-1080 IDH1 knockdown viability, ATP luminescence, 48 h; Potency, µM (highest dose often 46.1 µM), without a hit: at the highest dose activity, negative = toxicity, usual class: cytotoxic; hit rate 2% among 360,000;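 note: potency is the fitted concentration of half-maximal effect; 0% = DMSO wells and -100% = cell-free medium wells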
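% activity derives from luminescence (CellTiter-Glo), normalised to DMSO and no-cell wells. HT-1080-IDH1KD cells, 750/well, had 48 h compound exposure at 37 °C.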
TDP1 cell CPT: DT40-hTDP1 cell growth loss with CPT; hit rate 12% among 420,000; Potency, µM (doses to about 46.2 µM), for inactives: at the highest dose activity change, negative = growth inhibition, actives largely listed as inhibitors; AID 686979; chicken DT40 Tdp1-/-;hTDP1 cells + 20 nM CPT, ATP luminescence, 48 h; note: potency is the fitted concentration of half-maximal effect; nearly all actives have a fitted effect of over 55% in size
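Chicken DT40 Tdp1-/- cells stably complemented with human TDP1 were seeded at 400 cells/well in medium containing 20 nM camptothecin, exposed to pin-transferred compounds, and grown at 37 °C for at least 48 hr. Viability was read as ATP luminescence.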
HT1080-NT tox: kills 2HG-producing HT-1080-NT fibrosarcoma cells; HT-1080-NT fibrosarcoma viability, CellTiter-Glo ATP luminescence, 48 h; Potency, µM (top dose mostly 46.1 µM), without a hit: top-dose activity, negative = less viability, most hits filed as cytotoxic; hit rate 1.6% among 360,000;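 note: NT is the 2HG producing partner of a matched IDH1 knockdown line; potency is the fitted concentration of half-maximal effect; 0% = DMSO-treated cells and -100% = media-only wells without cells; nearly all actives have a fitted effect of over 55% in size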
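750 cells/well, RPMI + 5% FBS; 2 h settle, compound pin-transfer, 48 h at 37 degrees C. CellTiter-Glo 10 min RT, luminescence. Normalized to DMSO and media-only wells.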
IL1B secr inh: blocks inflammasome-driven IL-1 beta release; hit rate 4.7% among 360,000; activity change, % at 57.5 µM; THP-1 LPS/ATP IL-1B secretion, AlphaLISA, 16 h; stronger effect = lower value; in the data active = activity change below about -50%; inconclusive = mostly about -30% to -49%
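Secreted IL-1B measured by AlphaLISA bead assay after 16 h compound exposure of THP-1 cells; compounds (final up to 57.5 uM) added 1 h before LPS (250 ng/mL) and ATP (1.25 mM) stimulation; lower signal means less secretion.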
12-LOX inh: inhibitors of human 12S-lipoxygenase ALOX12. P18054. hit rate 1.1% among 580,000. Potency, µM (series often up to 108 µM), for inactives: at the top dose activity change, negative = inhibition, actives largely listed as inhibitors. AID 1671190. purified 12hLO, xylenol orange hydroperoxide absorbance; note: potency is the fitted concentration of half-maximal effect
Target sequence (P18054 whole entry, looked up): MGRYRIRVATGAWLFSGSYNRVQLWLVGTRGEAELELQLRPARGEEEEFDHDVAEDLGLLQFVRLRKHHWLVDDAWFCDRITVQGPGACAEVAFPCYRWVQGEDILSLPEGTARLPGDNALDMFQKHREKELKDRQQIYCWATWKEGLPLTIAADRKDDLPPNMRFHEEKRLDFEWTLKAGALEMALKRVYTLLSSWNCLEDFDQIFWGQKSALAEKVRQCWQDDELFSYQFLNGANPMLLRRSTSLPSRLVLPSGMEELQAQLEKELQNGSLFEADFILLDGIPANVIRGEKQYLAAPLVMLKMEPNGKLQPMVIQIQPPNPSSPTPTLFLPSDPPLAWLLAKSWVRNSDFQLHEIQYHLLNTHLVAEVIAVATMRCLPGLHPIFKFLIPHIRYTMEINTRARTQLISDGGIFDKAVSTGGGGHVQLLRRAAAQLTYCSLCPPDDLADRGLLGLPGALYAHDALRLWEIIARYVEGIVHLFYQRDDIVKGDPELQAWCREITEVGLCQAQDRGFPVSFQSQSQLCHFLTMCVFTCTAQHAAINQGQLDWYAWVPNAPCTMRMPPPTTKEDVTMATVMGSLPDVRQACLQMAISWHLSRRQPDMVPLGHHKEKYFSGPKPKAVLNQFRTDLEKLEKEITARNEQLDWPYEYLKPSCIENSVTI
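Hydroperoxide product was detected by ferrous iron/xylenol orange as the 573 to 405 nm absorbance ratio. Arachidonic acid at 40 uM (final) was turned over for 30 min at room temperature by 150 nM human 12hLO, pH 7.0 Hepes buffer, after 15 min compound preincubation.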
DT40 TDP1 no CPT: qHTS for Inhibitors of human tyrosyl-DNA phosphodiesterase 1 (TDP1): qHTS in cells in absence of CPT. Potency, µM (titrated, usually from 46.2 µM), inactives show top-dose activity change, negative = growth inhibition, actives largely listed as inhibitors. DT40 Tdp1-/- hTDP1 cells, no CPT, ATP luminescence, 48 h. hit rate 15% among 420,000. AID 686978, 2013; note: potency is the fitted concentration of half-maximal effect; nearly all actives have a fitted effect of over 55% in size
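Seeded 400 DT40-hTDP1 cells/well (vehicle DMSO, no 20 nM CPT); pinned compounds; ≥48 hr at 37 °C; CellTiter-Glo luminescence as viability measure.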
* = called active by the depositor; i = inactive; u = inconclusive; x = no result given. Unless noted, calls come from the whole dose curve; as a rule, active = well fitted curve in the direction sought with a large enough effect; inconclusive = small, poorly fitted or top-dose-only effect, or another doubt; inactive = no such curve, though single readings can be large; an effect the other way counts as inactive or inconclusive. Unless noted, % is set by controls: 0 for no effect and ±100 for the full control effect.

SMILES | HT1080 IDH1KD tx | TDP1 cell CPT | HT1080-NT tox | IL1B secr inh | 12-LOX inh | DT40 TDP1 no CPT
Cc1ccc(C)c(Cn2c3ccccc3c3cnn(CC(=O)NCCCc4ccccc4)c(=O)c32)c1 | x | u | x | x | -27.8% | 9.2µM*
O=C(Nc1cccc(F)c1)N1CCC(Oc2ncccc2C(=O)N2CCCCC2)C1 (stereo not given) | x | x | x | x | 6.8% | x
COc1ccc2[nH]c3c(NCCN(C(C)C)C(C)C)ncnc3c2c1 | -20.4% | 16.4µM* | -27.1% | -57.4* | i | 18.4µM*
CCN(CC)CCn1c2c(c(SCC(=O)Nc3ccc(C)c(F)c3)nc1=O)CCCC2 | -16.2% | u | -6.8% | u | -13.0% | u
O=C(Nc1cc(S(=O)(=O)N2CCOCC2)ccc1O)c1ccc(S(=O)(=O)N2CCCCC2)cc1 | 1.6% | u | 12.8% | -5.4 | 5.5% | u
Cc1ccc(/C=N/n2c(-c3ccco3)n[nH]c2=S)s1 | 19.6% | -0.8% | 19.9% | 32.0 | u | u
CCOC(=O)c1ccc(NC(=O)CSc2nc3cccnc3n2C)cc1 | u | u | -14.0% | -18.8 | 0.0% | 20.6µM*
CCOc1ccccc1Nc1nc(-c2sc(NC(=O)CC)nc2C)cs1 | x | x | x | x | -24.1% | x
Cc1nc(CC#N)n[nH]1 | x | x | x | x | 6.2% | x
COCCOC1CCOC2(CCN(C(=O)c3cc(-c4ccc(F)cc4)n[nH]3)CC2)C1 (stereo not given) | x | x | x | x | 99.5% | x
CCN(CC)c1ccc(NC(=O)CSc2n[nH]c(-c3ccco3)n2)cc1 | 1.7% | u | 0.1% | 6.7 | u | 23.1µM*
COc1ccccc1N1CCN(C(=O)c2ccc3[nH]c(C)c(C)c3c2)CC1 | 1.3µM* | 1.3µM* | 1.46µM* | 38.4 | 0.0% | 1.03µM*
Cc1ccc(CCNc2nc3ccccc3c3nc(-c4ccccc4)nn23)cc1 | x | u | x | x | -16.8% | u
Cc1ccc(C(=O)COC(=O)C(Cc2c[nH]c3ccccc23)NC(=O)c2ccc(C(C)(C)C)cc2)cc1 (stereo not given) | x | 18.4µM* | x | x | u | 23.1µM*
COc1cccc(CNC(=O)Cn2ncc3c4ccccc4n(Cc4ccccc4)c3c2=O)c1 | x | -17.1% | x | x | u | -28.1%
Cc1nnc(N2CCC(C(=O)NC3CCCCC3)CC2)c2nn(-c3ccccc3)c(C)c12 | x | -6.5% | x | x | -12.7% | 3.1%
Cc1ccc([N+](=O)[O-])cc1S(=O)(=O)N1CCNCC1 | -7.1% | u | 5.6% | -5.0 | 2.5% | u
Fc1ccc(CNCc2cccc(OCc3ccccc3)c2)cc1 | x | x | x | x | -3.7% | x
Cc1noc2ncnc(Oc3ccc(C(C)(C)C)cc3)c12 | 8.4% | -9.2% | -1.8% | 20.2 | -1.9% | -7.1%
CCOC(=O)[C@]12CCCC=C1N(CCC1=CCCCC1)C(=O)[C@H](CC(=O)NCc1cccs1)C2 | -19.1% | u | -4.8% | -2.9 | u | 20.6µM*
O=C(NCc1n[nH]c(=S)n1Cc1ccccc1)c1ccccc1 | 0.5% | -8.9% | 0.0% | 4.5 | -16.8% | -0.1%
CC(=O)c1ccc(N2CCN(c3ncnc4onc(-c5ccc(Cl)cc5)c34)CC2)cc1 | x | 23.1µM* | x | x | -22.6% | 16.4µM*
O=C(O)CN1C(=O)/C(=C\C(Br)=C\c2ccccc2)SC1=S | u | u | u | u | 35.5µM* | u
CCCC(=O)Nc1ccccc1C(=O)N1CCN(C(c2ccccc2)c2ccccc2)CC1 | x | x | x | x | 5.7% | x
CC(=O)Nc1ccc(-c2noc(-c3csc([C@@H]4C[C@H](O)[C@@H](CO)O4)n3)n2)cc1 | 6.7% | -13.6% | u | -54.6* | -3.8% | -14.5%
CC(C)CCN1CCC(Cc2ccccc2)(NC(=O)c2ccccc2)C1=O (stereo not given) | 13.8% | u | 4.8% | -25.1 | u | u
CN(CC(=O)Nc1ccccc1N1CCOCC1)S(=O)(=O)c1ccc(Cl)cc1 | 9.0% | 20.6µM* | -5.4% | -3.5 | 27.6% | u
O=C(Nc1ccc(F)c(Cl)c1)c1cc(C2CCCCN2C(=O)c2ccccc2)on1 (stereo not given) | u | 8.2µM* | u | -12.2 | 24.7% | 6.51µM*

Bioassay records: PubChem BioAssay, National Center for Advancing Translational Sciences (NCATS)
